Measurements as given in PubChem BioAssay (EPA / NIEHS).
Records with an inconclusive call do not appear. Active and inactive are the calls of the source. The calls were made as follows, unless noted: active = hit-call score of the fitted dose curve at least 0.9, where 1 is the maximum; inactive = score below 0.9.

What was measured:
[1] = molecular target: Retinoic acid receptor RXR-alpha (Homo sapiens) (UniProt P19793); experiment: ATG_RXRa_TRANS: Attagene TRANS-FACTORIAL HepG2 Assay for human Retinoid X Receptor alpha (RXRa) (AID 2283012; active = hit-call score of the fitted dose curve at least 0.9, where 1 is the maximum)
Sequence of Retinoic acid receptor RXR-alpha (Homo sapiens) (P19793 whole entry, looked up, the tested form may be a part): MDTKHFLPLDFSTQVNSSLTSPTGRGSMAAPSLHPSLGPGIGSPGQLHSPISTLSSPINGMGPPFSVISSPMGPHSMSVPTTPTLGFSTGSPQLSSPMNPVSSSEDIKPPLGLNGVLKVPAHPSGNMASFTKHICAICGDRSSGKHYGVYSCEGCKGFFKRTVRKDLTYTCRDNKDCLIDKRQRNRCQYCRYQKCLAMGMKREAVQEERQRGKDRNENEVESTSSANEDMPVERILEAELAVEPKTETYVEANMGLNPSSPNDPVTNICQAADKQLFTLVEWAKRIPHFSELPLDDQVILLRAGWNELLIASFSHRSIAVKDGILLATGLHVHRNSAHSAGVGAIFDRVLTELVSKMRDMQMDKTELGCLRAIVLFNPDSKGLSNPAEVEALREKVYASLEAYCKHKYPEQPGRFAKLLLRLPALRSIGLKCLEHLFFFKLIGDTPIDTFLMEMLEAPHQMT
Outline: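 HepG2 cells transiently transfected with GAL4-UAS reporter units and chimeric RXRa-Gal4 protein, treated 24 h. Reporter mRNA measured by RT-PCR, fluorescent labelling, HpaI digestion and capillary electrophoresis. Induction fitted against DMSO.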

[2] = molecular target: human Retinoid X Receptor beta (RXRb), RXRB (gene 6257) (UniProt P28702); experiment: ATG_RXRb_TRANS: Attagene TRANS-FACTORIAL HepG2 Assay for human Retinoid X Receptor beta (RXRb) (AID 2283013; active = hit-call score of the fitted dose curve at least 0.9, where 1 is the maximum)
Sequence of human Retinoid X Receptor beta (RXRb), RXRB (gene 6257) (P28702 whole entry, looked up, the tested form may be a part): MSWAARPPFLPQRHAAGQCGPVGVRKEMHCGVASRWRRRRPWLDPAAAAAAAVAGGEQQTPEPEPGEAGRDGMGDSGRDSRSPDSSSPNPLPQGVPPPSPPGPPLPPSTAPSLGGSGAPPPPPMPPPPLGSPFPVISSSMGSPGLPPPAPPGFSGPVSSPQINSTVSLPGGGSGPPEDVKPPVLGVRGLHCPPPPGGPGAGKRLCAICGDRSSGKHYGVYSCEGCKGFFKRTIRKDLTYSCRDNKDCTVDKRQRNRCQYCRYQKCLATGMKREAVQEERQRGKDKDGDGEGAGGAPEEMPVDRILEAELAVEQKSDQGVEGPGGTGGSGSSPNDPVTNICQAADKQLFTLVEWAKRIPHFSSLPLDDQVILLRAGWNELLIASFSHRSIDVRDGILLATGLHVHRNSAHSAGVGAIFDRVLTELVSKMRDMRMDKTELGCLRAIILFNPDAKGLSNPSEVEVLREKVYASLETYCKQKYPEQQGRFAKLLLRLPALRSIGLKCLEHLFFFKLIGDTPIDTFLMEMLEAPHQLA
Outline: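 HepG2 cells were transiently transfected with multiplexed GAL4-UAS reporters and a chimeric RXRb-Gal4 construct, then exposed for 24 h. Reporter mRNA was quantified by RT-PCR, FAM labeling, HpaI digestion and capillary electrophoresis; gain of signal was scored against DMSO.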

[3] = read-out: E-selectin (Homo sapiens) (UniProt P16581); experiment: BSK_3C_Eselectin: BioMAP Diversity Plus: 3C Assay for Eselectin Biomarker Activity (AID 2283015); conditions: primary human endothelial cells (HUVEC); actives raise or lower the signal
Outline: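 Primary human umbilical vein endothelial cells (3C system), read 24 h after compound addition; E-selectin measured by ELISA. Bidirectional curve fitting against DMSO baseline; cytotoxicity by parallel SRB total-protein staining.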

[4] = read-out: Interleukin-1 alpha (IL1a), IL1A (gene 3552); experiment: BSK_BE3C_IL1a: BioMAP Diversity Plus: BE3C Assay for Interleukin-1 alpha (IL1a) Biomarker Activity (AID 2283016); conditions: primary human bronchial epithelial cells; actives raise or lower the signal
Outline: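 Human primary bronchial epithelial cells, 24 h chemical exposure; IL-1a quantified by ELISA, fitted bidirectionally against DMSO. Cytotoxicity assessed in parallel by SRB total-protein staining at the time of measurement.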

[5] = read-out: Monocyte Chemoattractant Protein-1 (MCP1), CCL2 (gene 6347); experiment: BSK_3C_MCP1: BioMAP Diversity Plus: 3C Assay for Monocyte Chemoattractant Protein-1 (MCP1) Biomarker Activity (AID 2283017); conditions: primary human endothelial cells (HUVEC); actives raise or lower the signal
Outline: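 Human umbilical vein endothelial cells (3C system) exposed to chemicals for 24 h; MCP-1 quantified by ELISA against the DMSO baseline with bidirectional fitting, and parallel SRB staining used to assess cytotoxicity.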

[6] = read-out: Monocyte Chemoattractant Protein-1 (MCP1), CCL2 (gene 6347); experiment: BSK_4H_MCP1: BioMAP Diversity Plus: 4H Assay for Monocyte Chemoattractant Protein-1 (MCP1) Biomarker Activity (AID 2283018); conditions: primary human endothelial cells (HUVEC); actives raise or lower the signal
Outline: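 Human umbilical vein endothelial cells (4H system) exposed to chemicals for 24 h in 96-well format. MCP-1 measured by ELISA; bidirectional fitting against DMSO, with SRB total-protein staining in parallel cultures for cytotoxicity.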

[7] = read-out: Human Leukocyte Antigen - DR isotype (HLADR), HLA-DRA (gene 3122); experiment: BSK_3C_HLADR: BioMAP Diversity Plus: 3C Assay for Human Leukocyte Antigen - DR isotype (HLADR) Biomarker Activity (AID 2283019); conditions: primary human endothelial cells (HUVEC); actives raise or lower the signal
Outline: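 HUVEC monoculture, HLA-DR measured by ELISA 24 h after chemical dosing. Fitted bidirectionally against DMSO baseline; parallel SRB staining assessed cytotoxicity, with 3C proliferation read by SRB at 48 h.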

[8] = read-out: Interleukin-8 (IL8), CXCL8 (gene 3576); experiment: BSK_3C_IL8: BioMAP Diversity Plus: 3C Assay for Interleukin-8 (IL8) Biomarker Activity (AID 2283020); conditions: primary human endothelial cells (HUVEC); actives raise or lower the signal
Outline: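 Primary human umbilical vein endothelial cells were dosed for 24 h. IL-8 was quantified by ELISA and fitted bidirectionally against DMSO. Cytotoxicity was assessed in parallel cultures by SRB staining at 560 nm.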

[9] = molecular target: human Thyroid Receptor alpha (THRa1), THRA (gene 7067) (UniProt P10827); experiment: ATG_THRa1_TRANS: Attagene TRANS-FACTORIAL HepG2 Assay for human Thyroid Receptor alpha (THRa1) (AID 2283014; active = hit-call score of the fitted dose curve at least 0.9, where 1 is the maximum)
Sequence of human Thyroid Receptor alpha (THRa1), THRA (gene 7067) (P10827 whole entry, looked up, the tested form may be a part): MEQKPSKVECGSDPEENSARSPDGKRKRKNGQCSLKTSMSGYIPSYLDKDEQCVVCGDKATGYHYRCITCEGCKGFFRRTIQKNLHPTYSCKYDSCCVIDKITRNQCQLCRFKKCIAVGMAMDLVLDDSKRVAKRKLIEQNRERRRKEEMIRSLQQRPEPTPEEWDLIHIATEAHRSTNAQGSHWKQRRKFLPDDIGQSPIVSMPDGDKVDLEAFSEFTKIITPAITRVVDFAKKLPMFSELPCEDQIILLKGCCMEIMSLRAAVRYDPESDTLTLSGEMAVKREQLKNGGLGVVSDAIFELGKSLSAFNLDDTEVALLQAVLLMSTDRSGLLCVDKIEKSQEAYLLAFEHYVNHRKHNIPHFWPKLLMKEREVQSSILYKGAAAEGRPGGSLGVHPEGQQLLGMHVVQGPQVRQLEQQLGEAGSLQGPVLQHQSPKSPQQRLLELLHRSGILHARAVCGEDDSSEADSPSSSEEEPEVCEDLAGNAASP
Outline: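 HepG2 cells transiently transfected with chimeric NR-Gal4 and GAL4-UAS reporter units, dosed 24 h. Reporter mRNA quantified by RT-PCR, fluorescent labeling, HpaI digestion and capillary electrophoresis; gain-of-signal fit versus DMSO.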

Measured: AC50

Sequence of E-selectin (Homo sapiens) (P16581 whole entry, looked up): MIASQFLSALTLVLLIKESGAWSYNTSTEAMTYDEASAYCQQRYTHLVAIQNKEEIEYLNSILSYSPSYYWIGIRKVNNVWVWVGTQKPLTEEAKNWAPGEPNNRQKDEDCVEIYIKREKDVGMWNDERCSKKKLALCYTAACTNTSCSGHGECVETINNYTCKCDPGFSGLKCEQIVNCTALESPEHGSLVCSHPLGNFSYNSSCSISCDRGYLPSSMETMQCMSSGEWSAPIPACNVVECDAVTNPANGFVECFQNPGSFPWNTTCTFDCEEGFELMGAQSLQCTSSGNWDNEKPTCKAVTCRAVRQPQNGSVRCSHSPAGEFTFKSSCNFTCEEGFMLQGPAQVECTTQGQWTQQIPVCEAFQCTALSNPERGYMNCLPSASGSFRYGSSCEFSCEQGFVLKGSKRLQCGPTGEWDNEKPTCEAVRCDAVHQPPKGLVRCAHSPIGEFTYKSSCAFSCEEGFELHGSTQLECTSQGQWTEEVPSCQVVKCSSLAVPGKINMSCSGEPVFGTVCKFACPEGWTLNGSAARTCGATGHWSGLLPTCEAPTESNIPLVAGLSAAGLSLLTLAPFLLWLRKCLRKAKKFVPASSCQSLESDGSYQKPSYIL

CCN(CC)CCO
not listed: [9]
inactive: all other assays above

Clc1ccc(C(c2ccc(Cl)cc2)C(Cl)(Cl)Cl)cc1
active: [3] 29.2 µM | [5] 26.9 µM | [7] 25.8 µM | [8] 22.7 µM
inactive: [2] | [9] | [4]

O=C(N[C@H](c1ccccc1)[C@@H]1CN2CCC1CC2)c1c(Cl)ccc(C(F)(F)F)c1Cl
inactive: [2] | [3] | [6] | [7]
active: [4] 44.5 µM | [5] 14.3 µM | [8] 19 µM

CC(C)(C)C(O)(CCc1ccc(Cl)cc1)Cn1cncn1 (stereo not drawn)
not listed: [2] | [9]
inactive: all other assays above

CC(C)COC(=O)c1ccccc1C(=O)OCC(C)C
inactive: [1] | [4]
active: [2] 43.6 µM | [3] 28.8 µM | [5] 37 µM | [6] 20 µM | [7] 32.3 µM | [8] 31.5 µM

CC(C)(O)c1cnn2c(-c3ccc(F)c(-c4c(F)cccc4C#N)c3)cnc2n1
inactive: [1] | [3] | [6]
active: [4] 31.6 µM | [5] 26.4 µM | [7] 30.4 µM | [8] 20 µM

COP(=S)(OC)SCN1C(=O)c2ccccc2C1=O
not listed: [1] | [8] | [9]
inactive: all other assays above

C[N+](C)(C)CC1CO1 (stereo not drawn)
not listed: [1] | [2] | [8]
inactive: all other assays above

O=P(OCCCl)(OCCCl)OCCCl
not listed: [1] | [2] | [8]
inactive: all other assays above

c1ccc(N=Nc2ccccc2)cc1
not listed: [9]
inactive: all other assays above

CC(C)(C)OOC(C)(C)CCC(C)(C)OOC(C)(C)C
active: [2] 16.4 µM
not listed: [9]
inactive: all other assays above

Clc1ccc(C(c2ccc(Cl)cc2)C(Cl)Cl)cc1
inactive: [9] | [4]
active: [2] 33.4 µM | [3] 29.7 µM | [5] 13.9 µM | [6] 10.2 µM | [7] 14.4 µM

[O-][Cl+]O
not listed: [1]
inactive: all other assays above

CN(C)C(=O)Nc1ccc(Cl)cc1
not listed: [2]
inactive: all other assays above

CC(C)(C)OOC(=O)c1ccccc1
not listed: [2] | [9]
inactive: all other assays above

CCCCC(CC)COC(=O)c1ccc(C(=O)OCC(CC)CCCC)c(C(=O)OCC(CC)CCCC)c1 (stereo not drawn)
not listed: [2] | [8] | [9]
inactive: all other assays above

COC(=O)Nc1nc2ccccc2[nH]1
not listed: [1]
inactive: all other assays above

Clc1ccccc1Cl
not listed: [1] | [2] | [9]
inactive: all other assays above

O=C(Oc1ccc(Br)cc1)N1CCN2CCC1CC2
not listed: [2] | [8] | [9]
inactive: all other assays above

CN(C)c1ccccc1
not listed: [2] | [8]
inactive: all other assays above

CN(C)[C@@H]1C(=O)C(C(N)=O)=C(O)[C@@]2(O)C(=O)C3=C(O)c4c(O)cccc4[C@@](C)(O)[C@H]3C[C@@H]12
not listed: [1] | [2] | [8]
inactive: all other assays above

Brc1ccc(Oc2ccccc2)cc1
active: [2] 69.7 µM | [3] 30.9 µM
not listed: [9]
inactive: all other assays above

C=CCc1ccc2c(c1)OCO2
not listed: [9]
inactive: all other assays above
